Screens: PubChem BioAssay, The Scripps Research Institute Molecular Screening Center
FBW7 activator: human FBW7 E3 ligase activation, primary screen; Q969H0; AlphaScreen FBW7–phospho-cyclin E peptide binding, activator screen; normalized activity (activation), % at 26.1 µM; 0.13% of 650,000 active; in the data active = normalized activity above about 1.9%;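 note: purified mutant Fbw7 with reduced substrate affinity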
Target sequence (Q969H0 whole entry, looked up): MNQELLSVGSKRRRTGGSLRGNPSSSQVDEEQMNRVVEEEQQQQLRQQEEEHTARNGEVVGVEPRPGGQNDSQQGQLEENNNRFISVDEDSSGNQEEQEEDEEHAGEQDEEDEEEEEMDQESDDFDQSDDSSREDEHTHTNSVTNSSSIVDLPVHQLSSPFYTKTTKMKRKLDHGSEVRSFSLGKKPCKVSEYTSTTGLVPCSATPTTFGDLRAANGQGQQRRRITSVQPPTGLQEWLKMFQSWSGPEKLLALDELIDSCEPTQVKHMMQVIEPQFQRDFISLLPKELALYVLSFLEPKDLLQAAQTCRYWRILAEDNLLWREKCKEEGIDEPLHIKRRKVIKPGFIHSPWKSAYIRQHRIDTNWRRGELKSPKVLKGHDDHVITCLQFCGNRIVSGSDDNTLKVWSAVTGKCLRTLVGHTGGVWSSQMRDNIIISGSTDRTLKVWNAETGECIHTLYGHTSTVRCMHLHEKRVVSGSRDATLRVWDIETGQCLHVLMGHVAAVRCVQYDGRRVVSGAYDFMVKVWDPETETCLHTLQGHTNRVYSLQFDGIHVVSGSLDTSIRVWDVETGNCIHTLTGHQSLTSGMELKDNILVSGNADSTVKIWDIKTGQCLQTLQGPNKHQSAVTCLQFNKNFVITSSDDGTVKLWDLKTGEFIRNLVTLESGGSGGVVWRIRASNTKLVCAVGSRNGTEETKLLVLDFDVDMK
MITF primary: inhibitors of human MITF; O75030; AlphaScreen MITF homodimerization, bead proximity signal; inhibition, % at 2.6 µM; 0.91% of 650,000 active; AID 1259374; in the data active = inhibition above about 50%;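 note: 0% = vehicle wells with protein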
GPR151 ag: activators of human GPR151. PathHunter beta-arrestin GPR151 cells, luminescence. 1% of 650,000 active. Q8TDV0. activation, % at 11.2 µM; in the data active = activation above about 4.9%;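 note: 0% = median of compound wells and 100% = cells with positive control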
TEAD-YAP block: TEAD-YAP interaction inhibition. inhibition, % at 9.12 µM. 1.4% of 640,000 active. AID 1259422. HEK-TIYL cells, TEAD-Gal4/YAP UAS-luciferase luminescence; in the data active = inhibition above about 32%;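 note: 0% = median of test compound wells and 100% = reference inhibitor wells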
GPR151 confirm: human GPR151 activation, confirmation screen | shares compounds with GPR151 ag | activation, % at 11.2 µM | AID 1508609 | GPR151 PathHunter beta-arrestin cells, luminescence, 90 min; % of EA-reagent control over plate median | 6,700 tested, under 10 active;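 active = mean percent activation across replicates above the confirmation screen cutoff of 4.91%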
GPR119 ag: counter-screen for GPR151 activators: effect on human GPR119. shares compounds with GPR151 ag. activation, % at 11.2 µM. GPR119 PathHunter beta-arrestin cells, luminescence, 90 min; 0 = compound-well median, 100 = enzyme-acceptor control. 0.3% of 6,700 active;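 active = mean percent activation in the counterscreen above 29.09%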;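 note: counterscreen on off-target GPR119 to flag nonselective hits from the GPR151 activator screen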
* hit, by the source's call; x = no result shown; ! = repeats disagree. The list is not random: actives were taken first. Their share in the collection is about 3.4%.

SMILES | FBW7 activator | MITF primary | GPR151 ag | TEAD-YAP block | GPR151 confirm | GPR119 ag
CCOc1ccccc1NC(=O)CN1C(=O)CCc2ccccc21 | 0 | 4 | 2 | -8 | x | x
Cc1ccc(C)c(OCC(=O)Nc2nccs2)c1 | 0 | 12 | -2 | -14 | x | x
Nc1c(C(=O)NCc2ccccc2Cl)nnn1-c1cccc(C(F)(F)F)c1 | 0 | -1 | -1 | -7 | x | x
CCOC(=O)c1c(C)[nH]c(C)c1C(=O)COC(=O)c1ccc(O)cc1 | 0 | 8 | -1 | -1 | x | x
Cc1cc(/C=N/n2cnnc2)c(C)n1-c1ccc(Cl)cc1 | 0 | 10 | -1 | -2 | x | x
COc1ccc(-c2nc3c(c4c2C[C@H](c2ccccc2)OC4)CN(C(=O)NCc2ccco2)CC3)c(C)c1 | 0 | 10 | 5.9* | x | 0 | -2
CCOc1ccc(S(=O)(=O)Nc2ccc3oc(C)c(C(=O)OC)c3c2)cc1 | 0 | 19 | 8.9* | 63* | 0 | 16
O=C(CSc1ccc(F)cc1)Nc1ccc(Cl)c(N2CCCS2(=O)=O)c1 | 0 | -8 | 12* | -5 | 0 | 1
CCN(CC)C(=O)C1CCCN(c2nc(Nc3cc(OC)c(OC)c(OC)c3)c3ncn(C4CCCCC4)c3n2)C1 (stereo not given) | 0 | 17 | 12* | -13 | -1 | -12
Cc1ccc(N(CC(=O)Nc2cc(Cl)ccc2C)S(C)(=O)=O)c(C)c1 | 0 | -15 | 6.9* | 7 | 0 | 6
Cc1ccc(C(=O)Nc2ccc(-c3nc4ccccc4o3)cc2)c(Cl)c1 | 1 | -3 | 6.5* | -9 | 1 | 10
Cc1[nH]c2ccccc2c1/C=N/NC(=O)c1cccnc1 | 0 | 1 | 5.2* | -13 | -1 | 7
CC(CC(=O)N1CCN(c2ccc(F)cc2)CC1)c1ccccc1 (stereo not given) | 0 | 0 | 11* | 3 | 0 | 3
CCOc1ccc(/C=N/NC(=O)C(=O)NC2CC2)cc1 | 0 | 19 | 5.7* | -1 | 1 | 4
CN(C)c1cccc2c(S(=O)(=O)Nc3nccnc3-c3ccc(C=O)cc3)cccc12 | 0 | 2 | 5.9* | 2 | 2 | -7
CCOC(=O)C1=C(C)N=c2s/c(=C\c3ccc(OCc4ccccc4Cl)c(OC)c3)c(=O)n2C1c1c(OC)ccc2ccccc12 (stereo not given) | 0 | 10 | 1 | 3 | x | x
Cc1ccc(S(=O)(=O)/N=C(\CN2CCCCC2)N2CCCCC2)cc1 | 0 | 5 | 5.4* | 2 | 0 | -6
Cn1cc(CNc2nncc(-c3ccc(Cl)cc3)n2)cn1 | 0 | 6 | 1 | 1 | x | x
COC(=O)c1cc(S(=O)(=O)N2CC(C)CC(C)C2)c[nH]1 (stereo not given) | 0 | -11 | -2 | -4 | x | x
C#CCN1C(=O)S/C(=C/C=C/c2ccc(OC)cc2)C1=O | 0 | -2 | 1 | -38 | x | x
O=C(c1ccccc1F)N1CCN(Cc2c[nH]c3ccccc23)CC1 | 0 | 35 | -1 | 16 | x | x
N#C/C(=C\c1cn(CC(=O)NCC2CCCO2)c2ccccc12)C(=O)NC1CCCCCC1 (stereo not given) | 0 | 3 | 0 | 0 | x | x
COC(=O)c1ccc2c(=O)n(CCc3ccc(OC)c(OC)c3)c(SCC(=O)Nc3ccc(C)cc3)nc2c1 | 0 | 1 | -1 | 0 | x | x
Cc1ccccc1NCC(=O)N/N=C\c1cc(Br)cc(Cl)c1O | 0 | 10 | 9.2* | 22 | -1 | -8
Cc1cccc2nc(O)cc(=O)n12 | 0 | -4 | 0 | -10 | x | x
SMILES | FBW7 activator | MITF primary | GPR151 ag | TEAD-YAP block | GPR151 confirm | GPR119 ag
NC(=O)CSc1nc2cc3c(cc2c(=O)n1Cc1ccc(C(=O)N2CCN(c4ccccc4)CC2)cc1)OCO3 | 0 | 9 | 0 | 3 | x | x
N#CC1=C(N)Oc2cc(N)ccc2C1c1cccnc1 (stereo not given) | 0 | -5 | 0 | 3 | x | x
CC(C)(C)c1nc(Cc2ccc([N+](=O)[O-])cc2)no1 | 0 | -1 | 8.6* | 0 | -1 | 2
CCN(CC)C(=O)NCc1noc2ccccc12 | 0 | 0 | 5.3* | -7 | 1 | 6
O=C(Cn1nnc(-c2ccc(S(=O)(=O)N3CCCC3)cc2)n1)NCC1CCCO1 (stereo not given) | 0 | 0 | 2 | 2 | x | x
C/C(=N\Nc1ccc(S(N)(=O)=O)cc1[N+](=O)[O-])c1ccccc1F | 0 | 16 | -1 | -17 | x | x
COc1cc(Nc2ccc(NC(=O)Nc3ccccc3)cc2)nc(C)n1 | 0 | -9 | 7.9* | -6 | 0 | 7
Cc1ccc(C)c(-n2c(C)cc(/C=C3/C(=N)N4C=CSC4=NC3=O)c2C)c1 | 0 | 17 | 1 | 18 | x | x
COc1cccc(C2c3c(oc4ccccc4c3=O)C(=O)N2CCO)c1 (stereo not given) | 0 | 11 | 8.0* | 7 | 0 | -8
O=C(CSc1ncc(-c2cccc(Br)c2)o1)Nc1ccc(F)cc1F | 0 | -3 | 9.3* | 6 | -4 | -12
NNC(=O)c1n[nH]c2c1CCCC2 | 0 | 5 | 0 | 8 | x | x
O=C(N/N=C/c1ccccn1)c1ccccn1 | -2 | 48 | -3 | -32 | x | x
CCOC(=O)COc1ccc(S(=O)(=O)Nc2ccc(C(=O)OCC)cc2)cc1 | 0 | -7 | 5.0* | 0 | -1 | 3
Fc1ccc(-c2ccc(SCc3cccnc3)nn2)cc1 | 0 | 4 | -1 | -59 | x | x
CC(=O)Nc1ccc(NC(=O)C(C)Sc2ccccc2)cc1 (stereo not given) | 0 | 9 | 11* | -14 | 0 | 7
Cc1ccc(Sc2ccc3noc4c3c2C(=O)c2ccccc2-4)cc1 | 0 | 9 | 11* | 1 | -1 | -14
CC(C)(C)OC(=O)N1CCC[C@@H]1C(=O)Nc1ccc2[nH]ncc2c1 | 0 | 19 | 5.8* | -3 | 0 | -6
CCN1CCN(C(=O)CN(C)S(=O)(=O)c2ccc(Br)cc2)CC1 | 0 | 1 | -3 | 13 | x | x
Cc1ccc(NC(=O)c2sc3nc(C)nc(N4CCN(c5ccccn5)CC4)c3c2C)c(Br)c1 | 0 | -1 | 8.8* | 1 | -1 | 11
COC(=O)c1ccccc1NC(=O)COc1ccc(S(=O)(=O)NCC(C)C)cc1C | 0 | 0 | -2 | 1 | x | x
CCN1CCN(S(=O)(=O)c2ccc(OC)c(I)c2)CC1 | 0 | 5 | 11* | 6 | 0 | -6
COc1cc(/C=C2\SC(N3CCCC3)=NC2=O)ccc1O | 0 | -6 | -1 | 2 | x | x
CCOC(=O)c1c(NC(=O)COc2ccc3c(c2)OCO3)sc2c1CCCC2 | 0 | -13 | 5.4* | 4 | 0 | 10
COc1ccc(NC(=O)CCC(=O)Oc2ccc(C)cc2)cc1 | 0 | -4 | 16* | 1 | -1 | -6
